Measured values from PubChem BioAssay (Tox21).
Where “and” joins values, the source holds several entries; their conditions need not be identical. Equal values may be shown once. Inconclusive results are not listed. A call without a number means that no potency is given here. A structure can be active in one record and inactive in another. Calls of active or inactive are those of the source. Unless noted, the call rests on the fitted dose curve; in most records, active means well fitted curve in the direction sought with a large enough effect in the repeat runs; inconclusive means weak or mixed curves; inactive means no such curve, though single readings can be large; an effect the other way counts as inactive or inconclusive.

Assays:
[1] = qHTS assay to identify small molecule antagonists of the thyroid receptor (TR) signaling pathway (AID 743065); further: series mostly up to about 70 µM; nearly all actives have a fitted effect of over 55% in size
Procedure, shortened: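 Antagonism measured as loss of luciferase signal in GH3 cells stably carrying a TRE-luciferase reporter, co-treated with compound and T3 (1 nM final) for 23.5 h at 37 C. Viability was read in the same well by CellTiter-Fluor.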

[2] = test system: thyroid hormone receptor (rat, GH3 cells); assay: qHTS assay to identify small molecule agonists of the thyroid receptor (TR) signaling pathway (AID 743066; calls by dose curve)
[3] = qHTS assay to identify small molecule antagonists of the estrogen receptor alpha (ER-alpha) signaling pathway - cell viability counter screen (AID 743074; calls by dose curve;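 further: HEK293 cells carrying ER-alpha-UAS-bla reporter stimulated with 17beta-estradiol; nearly all actives have a fitted effect of over 45% in size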)
[4] = qHTS assay to identify small molecule antagonists of the estrogen receptor alpha (ER-alpha) signaling pathway using the BG1 cell line - cell viability counter screen (AID 743081);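 further: compound given together with 17beta-estradiol as the ER stimulus; series mostly up to about 70 µM; nearly all actives have a fitted effect of over 45% in size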
Aromatase (Homo sapiens) = Aromatase (Homo sapiens) (UniProt P11511); assay: qHTS assay to identify aromatase inhibitors (AID 743083); further: series mostly up to about 70 µM; nearly all actives have a fitted effect of over 55% in size
[5] = qHTS assay to identify aromatase inhibitors - cell viability counter screen (AID 743084);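 further: cells stimulated with testosterone during compound exposure; nearly all actives have a fitted effect of over 55% in size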
[6] = molecular target: Aryl hydrocarbon receptor (Homo sapiens) (UniProt P35869); assay: qHTS assay to identify small molecule that activate the aryl hydrocarbon receptor (AhR) signaling pathway (AID 743085); further: nearly all actives have a fitted effect of over 15% in size; further: potency means the concentration at half of the fitted maximal effect;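 on activation: HG2L7.5c1 human HepG2 liver cells with stably integrated DRE-driven firefly reporter; series mostly up to about 70 µM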
Procedure, shortened: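 Reporter assay in engineered HepG2 line HG2L7.5c1, whose plasmid carries twenty dioxin responsive elements upstream of firefly luciferase. Treatment lasted 24 h at 37C; ONE-Glo luminescence gauged induction.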

[7] = qHTS assay to identify small molecule that activate the aryl hydrocarbon receptor (AhR) signaling pathway - cell viability counter screen (AID 743086);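 further: HepG2 liver cells carrying the AhR DRE luciferase reporter; series mostly up to about 70 µM; nearly all actives have a fitted effect of over 45% in size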
Procedure, shortened: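 Cytotoxicity counter screen: CellTiter-Fluor signal (30 min, 37 C) in 4000 HepG2 cells/well carrying the DRE-luciferase reporter, following 24 h compound exposure at 37 C.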

[8] = molecular target: Peroxisome proliferator-activated receptor gamma (Homo sapiens) (UniProt P37231); assay: qHTS assay to identify small molecule agonists of the peroxisome proliferator-activated receptor gamma (PPARg) signaling pathway (AID 743094; active means well fitted activation curve with a large enough effect in the signal ratio in the repeat runs, not every such curve was filed as active; the % refers to the signal ratio)
Procedure, shortened: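 Stably transfected HEK293H cells (GeneBLAzer PPARg UAS-bla) were incubated with test substances for 17 h at 37C after a 5 h pre-incubation; beta-lactamase activity was then detected by FRET substrate fluorescence.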

[9] = molecular target: Peroxisome proliferator-activated receptor gamma (Homo sapiens) (UniProt P37231); assay: qHTS assay to identify small molecule antagonists of the peroxisome proliferator-activated receptor gamma (PPARg) signaling pathway (AID 743191; calls by dose curve; further: series mostly up to about 63 µM; nearly all actives have a fitted effect of over 30% in size)
Procedure, shortened: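 Beta-lactamase reporter under UAS control in HEK293H PPARg-bla cells; compound treatment 17 h at 37C. Read-out: fluorescence intensity after 1 h room-temperature incubation with LiveBLAzer B/G FRET substrate.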

[10] = qHTS assay to identify small molecule antagonists of the peroxisome proliferator-activated receptor gamma (PPARg) signaling pathway - cell viability counter screen (AID 743194); further: nearly all actives have a fitted effect of over 55% in size
Procedure, shortened: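 Viability was measured as CellTiter-Glo luminescence in GeneBLAzer PPARg UAS-bla HEK293H cells. These cells had been exposed 17 h at 37 C to compounds together with rosiglitazone at 50 nM final, with the beta-lactamase readout taken in the same wells.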

[11] = qHTS assay for small molecule agonists of the antioxidant response element (ARE) signaling pathway (AID 743202; active means well fitted activation curve with a large enough effect in the signal ratio in the repeat runs, not every such curve was filed as active; the % refers to the signal ratio)
Procedure, shortened: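 Quantitative high-throughput format in HepG2 cells bearing an integrated ARE-beta-lactamase reporter. Compound exposure lasted 16 h at 37 C, and fluorescence was read 2 h after adding LiveBLAzer B/G substrate at room temperature.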

[12] = qHTS assay for small molecule agonists of the antioxidant response element (ARE) signaling pathway - cell viability counter screen (AID 743203; calls by dose curve; further: nearly all actives have a fitted effect of over 55% in size)
Procedure, shortened: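 Cells (ARE-bla HepG2, 2,000/well) receive DMSO-dissolved compounds after a 5 hrs rest. Plates incubate 16 hrs at 37C/5% CO2. CellTiter-Glo luminescence is then recorded after 30 min at room temperature.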

[13] = qHTS assay for small molecule activators of the heat shock response signaling pathway - cell viability counter screen (AID 743209); further: nearly all actives have a fitted effect of over 50% in size
Procedure, shortened: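 Quantitative HTS format, Tox21 10K library. HeLa cells carrying an HSE-driven beta-lactamase reporter were treated 5 h at 37 C, then assessed for viability by CellTiter-Glo luminescence.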

[14] = qHTS assay for small molecule activators of the heat shock response signaling pathway (AID 743210; active means well fitted activation curve with a large enough effect in the signal ratio in the repeat runs, with a control signal flat, not every such curve was filed as active; the % refers to the signal ratio;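 further: HeLa cells with beta-lactamase reporter driven by heat shock elements; series mostly up to about 63 µM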)
Procedure, shortened: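 HeLa HSE-bla cells, overnight plating; cpd in DMSO 5 h, 37 C; LiveBLAzer B/G FRET substrate 2.5 h RT; fluorescence intensity read.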

[15] = qHTS assay to identify small molecule agonists of the peroxisome proliferator-activated receptor delta (PPARd) signaling pathway - cell viability counter screen (AID 743211); further: nearly all actives have a fitted effect of over 55% in size
Procedure, shortened: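 Multiplexed format: after the 2 h room-temperature LiveBLAzer B/G FRET step, CellTiter-Glo was added to the same wells. Luminescence after 30 min gave cell viability; compound exposure was 17 h at 37C.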

[16] = molecular target: Estrogen receptor (Homo sapiens) (UniProt P03372); assay: qHTS assay to identify small molecule antagonists of the estrogen receptor alpha (ER-alpha) signaling pathway (AID 743069; active means well fitted curve in the direction sought with a large enough effect in the signal ratio in the repeat runs, not every such curve was filed as active; the % refers to the signal ratio)
Procedure, shortened: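 ER-alpha-UAS-bla GripTite HEK293 line; 2% charcoal-stripped FBS overnight; plated, 4 hr 37C/5% CO2; cpd in DMSO + 17beta-estradiol, 18 hr 37C; LiveBLAzer B/G FRET substrate 2 hr RT; fluorescence intensity.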

[17] = molecular target: Estrogen receptor (Homo sapiens) (UniProt P03372); assay: qHTS assay to identify small molecule agonists of the estrogen receptor alpha (ER-alpha) signaling pathway (AID 743075; calls by dose curve;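 further: HEK293 GripTite cells with ER-alpha and UAS-driven beta-lactamase reporter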)
[18] = molecular target: Estrogen receptor (Homo sapiens) (UniProt P03372); assay: qHTS assay to identify small molecule agonists of the estrogen receptor alpha (ER-alpha) signaling pathway using the BG1 cell line (AID 743079); further: potency means the concentration at half of the fitted maximal effect; nearly all actives have a fitted effect of over 20% in size
[19] = qHTS assay to identify small molecule antagonists of the estrogen receptor alpha (ER-alpha) signaling pathway using the BG1 cell line (AID 743080; calls by dose curve;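 further: BG1 cells stimulated with 17beta-estradiol alongside compound; series mostly up to about 70 µM; nearly all actives have a fitted effect of over 25% in size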)
Procedure, shortened: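 Luminescence from a 4×ERE-luciferase reporter in BG1-Luc-4E2 cells served as read-out. Cells, pre-cultured 5 days in stripped-serum phenol-red-free medium, were exposed to compound with 17beta-estradiol co-stimulation for 21.5 h at 37 C.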

Estrogen receptor (Homo sapiens), sequence (P03372 whole entry, looked up): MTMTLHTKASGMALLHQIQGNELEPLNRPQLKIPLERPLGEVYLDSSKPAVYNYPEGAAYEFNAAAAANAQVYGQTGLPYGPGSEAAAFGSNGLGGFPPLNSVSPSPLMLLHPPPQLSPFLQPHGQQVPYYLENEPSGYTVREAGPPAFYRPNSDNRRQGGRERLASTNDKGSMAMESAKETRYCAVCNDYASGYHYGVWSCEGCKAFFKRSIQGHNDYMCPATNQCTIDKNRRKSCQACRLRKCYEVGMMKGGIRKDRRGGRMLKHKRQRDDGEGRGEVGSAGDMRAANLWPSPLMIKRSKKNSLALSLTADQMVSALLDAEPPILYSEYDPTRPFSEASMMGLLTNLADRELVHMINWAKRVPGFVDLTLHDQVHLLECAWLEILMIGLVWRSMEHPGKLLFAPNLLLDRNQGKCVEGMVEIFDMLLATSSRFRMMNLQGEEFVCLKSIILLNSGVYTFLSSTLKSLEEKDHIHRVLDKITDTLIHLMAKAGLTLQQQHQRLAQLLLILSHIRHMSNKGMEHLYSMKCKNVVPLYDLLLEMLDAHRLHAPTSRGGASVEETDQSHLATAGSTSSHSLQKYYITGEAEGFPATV
Peroxisome proliferator-activated receptor gamma (Homo sapiens), sequence (P37231 whole entry, looked up): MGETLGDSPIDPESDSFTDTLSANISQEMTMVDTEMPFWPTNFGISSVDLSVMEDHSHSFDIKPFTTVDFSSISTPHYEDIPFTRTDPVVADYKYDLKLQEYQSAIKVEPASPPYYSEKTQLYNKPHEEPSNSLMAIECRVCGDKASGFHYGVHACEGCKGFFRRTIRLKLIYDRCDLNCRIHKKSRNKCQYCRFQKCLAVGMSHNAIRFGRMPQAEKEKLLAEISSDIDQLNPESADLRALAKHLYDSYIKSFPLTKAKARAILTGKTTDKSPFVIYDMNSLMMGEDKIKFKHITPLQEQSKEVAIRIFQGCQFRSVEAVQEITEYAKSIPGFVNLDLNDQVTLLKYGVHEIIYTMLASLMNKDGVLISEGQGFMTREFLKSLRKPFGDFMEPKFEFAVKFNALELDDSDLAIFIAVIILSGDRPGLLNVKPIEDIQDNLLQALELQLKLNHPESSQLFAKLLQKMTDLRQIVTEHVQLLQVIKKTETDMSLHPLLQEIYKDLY
Aryl hydrocarbon receptor (Homo sapiens), sequence (P35869 whole entry, looked up): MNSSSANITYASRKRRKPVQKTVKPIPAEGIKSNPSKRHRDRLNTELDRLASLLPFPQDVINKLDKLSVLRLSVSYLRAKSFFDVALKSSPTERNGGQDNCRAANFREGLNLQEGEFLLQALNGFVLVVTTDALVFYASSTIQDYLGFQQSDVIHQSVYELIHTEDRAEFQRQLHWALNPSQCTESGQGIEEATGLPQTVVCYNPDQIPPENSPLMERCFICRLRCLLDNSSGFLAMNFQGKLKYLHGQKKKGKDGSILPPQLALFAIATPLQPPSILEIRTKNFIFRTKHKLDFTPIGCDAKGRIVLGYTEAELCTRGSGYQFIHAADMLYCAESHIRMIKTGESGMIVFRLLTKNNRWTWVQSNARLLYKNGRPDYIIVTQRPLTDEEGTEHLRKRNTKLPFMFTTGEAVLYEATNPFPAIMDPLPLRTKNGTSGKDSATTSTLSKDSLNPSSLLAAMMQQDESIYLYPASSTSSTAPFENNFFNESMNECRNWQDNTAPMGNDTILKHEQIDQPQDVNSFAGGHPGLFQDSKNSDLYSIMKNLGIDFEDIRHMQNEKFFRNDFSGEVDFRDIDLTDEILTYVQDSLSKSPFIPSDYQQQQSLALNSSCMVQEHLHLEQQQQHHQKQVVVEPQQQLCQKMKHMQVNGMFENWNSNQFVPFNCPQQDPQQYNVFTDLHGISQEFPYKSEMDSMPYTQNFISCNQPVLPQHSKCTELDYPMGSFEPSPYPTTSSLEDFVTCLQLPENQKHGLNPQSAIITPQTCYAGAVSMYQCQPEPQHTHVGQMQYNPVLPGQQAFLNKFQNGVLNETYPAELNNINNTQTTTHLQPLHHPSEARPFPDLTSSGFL
Aromatase (Homo sapiens), sequence (P11511 whole entry, looked up): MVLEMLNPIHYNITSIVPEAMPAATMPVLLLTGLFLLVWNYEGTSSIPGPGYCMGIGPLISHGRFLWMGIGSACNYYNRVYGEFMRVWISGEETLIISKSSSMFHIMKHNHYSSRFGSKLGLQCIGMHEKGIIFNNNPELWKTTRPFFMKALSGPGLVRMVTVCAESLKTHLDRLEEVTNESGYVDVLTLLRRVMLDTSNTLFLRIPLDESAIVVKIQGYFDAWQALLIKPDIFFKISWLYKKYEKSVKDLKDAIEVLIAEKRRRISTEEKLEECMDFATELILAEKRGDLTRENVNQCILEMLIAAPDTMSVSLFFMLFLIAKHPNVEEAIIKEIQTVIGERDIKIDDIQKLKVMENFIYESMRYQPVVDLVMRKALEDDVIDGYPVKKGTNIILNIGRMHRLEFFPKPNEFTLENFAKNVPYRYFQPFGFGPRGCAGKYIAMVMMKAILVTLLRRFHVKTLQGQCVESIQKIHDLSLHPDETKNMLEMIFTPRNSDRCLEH

Row | SMILES | Potency [1] | Potency [2] | Potency [3] | Potency [4] | Potency (Aromatase (Homo sapiens)) | Potency [5] | Potency [6] | Potency [7] | outcome [8] | outcome [9] | outcome [10] | Potency [11] | outcome [12] | outcome [13] | outcome [14] | outcome [15] | Potency [16] | Potency [17] | Potency [18] | Potency [19]
1 | CCC1(c2ccccc2)C(=O)NCNC1=O | inactive | inactive | inactive | inactive | inactive | inactive | inactive | inactive | inactive | inactive | inactive | inactive | inactive | inactive | inactive | inactive |  |  |  | 
2 | O=S(=O)(O)NC1CCCCC1 | inactive | inactive | inactive | inactive | inactive | inactive | inactive | inactive |  |  | inactive |  | inactive | inactive | inactive | inactive |  |  |  | 
3 | CCCCCCCCCCCCCCCC(=O)O | inactive | inactive | inactive | inactive | inactive | inactive | inactive | inactive | inactive | inactive | inactive |  | inactive | inactive | inactive | inactive |  |  |  | 
4 | CCCCOC(=O)CC(CC(=O)OCCCC)(OC(C)=O)C(=O)OCCCC |  | inactive | inactive | inactive | inactive | inactive | inactive | inactive | inactive | inactive | inactive | inactive | inactive | inactive | inactive | inactive |  |  |  | 
5 | NS(=O)(=O)c1cc(C(=O)O)c(NCc2ccco2)cc1Cl | inactive | inactive | inactive | inactive |  | inactive |  | inactive | inactive |  | inactive | inactive | inactive | inactive | inactive | inactive | inactive | inactive | 15 µM (active) | inactive
6 | CC(=O)OCC(COC(C)=O)OC(C)=O | inactive | inactive | inactive | inactive | inactive | inactive | inactive and 67.7 µM (active) | inactive | inactive | inactive | inactive |  | inactive | inactive | inactive | inactive |  |  |  | 
7 | Cc1ccc(O)cc1 | inactive | inactive | inactive | inactive | inactive | inactive | inactive | inactive | inactive | inactive | inactive |  | inactive | inactive | inactive | inactive |  |  |  | 
8 | O=C(O)C(=O)O |  |  | inactive | inactive | inactive | inactive | inactive | inactive | inactive | inactive | inactive |  | inactive | inactive | inactive | inactive |  |  |  | 
9 | O=C(O)CCCCCCCC(=O)O | inactive | inactive | inactive | inactive | inactive | inactive | inactive | inactive | inactive | inactive | inactive |  | inactive | inactive | inactive | inactive |  |  |  | 
10 | O=C1NC(=O)c2ccccc21 | inactive | inactive | inactive | inactive | inactive | inactive | inactive | inactive | inactive | inactive | inactive | inactive | inactive | inactive | inactive | inactive |  |  |  | 
11 | CCCN(CCC)S(=O)(=O)c1ccc(C(=O)O)cc1 | inactive | inactive | inactive | inactive | inactive | inactive | inactive | inactive | inactive | inactive | inactive | inactive | inactive | inactive | inactive | inactive |  |  |  | 
12 | O=C(c1ccccc1)c1ccccc1 |  |  | inactive | inactive | inactive | inactive | inactive | inactive |  |  | inactive |  | inactive | inactive | inactive | inactive |  |  |  | 
